40 molecules from PubChem BioAssay (Tox21) can be followed below.

Structures are written as SMILES. Unmarked numbers belong to inactive results. Activity calls are given as the source filed them. Calls come from the whole dose curve.
% is set by controls: 0 for no effect and ±100 for the full control effect.

Sequence of Estrogen receptor (Homo sapiens) (P03372 whole entry, looked up): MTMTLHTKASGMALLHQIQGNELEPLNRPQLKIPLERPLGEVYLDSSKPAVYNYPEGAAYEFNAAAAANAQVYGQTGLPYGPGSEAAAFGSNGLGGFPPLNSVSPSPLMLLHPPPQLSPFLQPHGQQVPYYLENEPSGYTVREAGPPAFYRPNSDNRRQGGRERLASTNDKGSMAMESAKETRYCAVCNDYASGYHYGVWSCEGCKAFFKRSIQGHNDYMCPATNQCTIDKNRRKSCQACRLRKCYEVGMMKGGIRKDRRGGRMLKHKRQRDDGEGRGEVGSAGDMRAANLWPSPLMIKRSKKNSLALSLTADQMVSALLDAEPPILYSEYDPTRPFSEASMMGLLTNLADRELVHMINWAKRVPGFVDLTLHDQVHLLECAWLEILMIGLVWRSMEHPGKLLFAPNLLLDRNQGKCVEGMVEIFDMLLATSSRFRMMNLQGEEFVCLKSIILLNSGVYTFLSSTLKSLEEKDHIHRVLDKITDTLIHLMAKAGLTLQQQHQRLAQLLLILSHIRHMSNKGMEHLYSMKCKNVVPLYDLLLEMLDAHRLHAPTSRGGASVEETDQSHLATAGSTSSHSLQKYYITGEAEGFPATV

The assay addresses Estrogen receptor (Homo sapiens) (UniProt P03372). As to the kind of experiment: qHTS assay to identify small molecule agonists of the estrogen receptor alpha (ER-alpha) signaling pathway in the presence of an antagonist (AID 1259383). Note: top concentration of the series differs between compounds; nearly all actives have a fitted effect of over 15% in size. The conditions noted are these: VM7Luc4E2 cells, ERE-luciferase, +ICI-182,780, 22 h; series mostly up to 92.4 µM; activation: at the top concentration. From the text:
National Center for Advancing Translational Sciences [NCATS] NIH Chemical Genomics Center [NCGC] U.S. Environmental Protection Agency [EPA] National Institutes of Environmental Health Sciences [NIEHS] National Toxicology Program [NTP] Assay overview: Estrogen receptor (ER), a member of nuclear hormone receptor plays an important role in development, metabolic homeostasis and reproduction. Two subtypes of ER, ER-alpha and ER-beta, have similar expression patterns with some uniqueness in both types. Endocrine disrupting chemicals (EDCs) and their interactions with steroid hormone receptors like ER causes disruption of normal endocrine function. Therefore, it is important to understand the effect of environmental chemicals in ER signaling pathway. For identifying ER agonists, VM7Luc4E2 cell line has been used in the current assay. VM7Luc4E2 cell line (provided by Denison MS, University of California) endogenously expresses full-length ER-alpha and is stably transfected with a plasmid containing four estrogen responsive elements (ERE) upstream of a luciferase reporter gene. This current screening for measuring luciferase reporter gene activity using VM7Luc4E2 cells against Tox21 10K library collection is a confirmation study on agonist mode screening in presence of ER-antagonist (ICI-182,780) at 10.0nM final concentration.
Assay Protocol Summary: VM7Luc4E2 cells were cultured in phenol red free assay medium containing 10% charcoal stripped FBS for 5 days prior to the assay. The cells were dispensed at 4,000 cells in 4uL of assay medium per well into white wall/solid-bottom 1536-well plates (Corning Life Sciences, Corning, NY) using a Multidrop Combi (Thermo Fisher Scientific Inc., Waltham, MA) dispenser. After the assay plates were incubated at 37C and 5% CO2 for 24hr, 1uL of 10.0nM (final concentration) ICI-182,780 or assay buffer was added using two separate tips of Flying Reagent Dispenser (FRD, Aurora Discovery, San Diego, CA). Then 23nL of compounds dissolved in DMSO at 15 concentrations and positive controls or DMSO only was transferred to the assay plates by a Pintool station (Wako, San Diego, CA). The assay plates were incubated at 37C and 5% CO2 for 22hr. For luciferase read, 4uL/well ONE-Glo reagent (Promega Corporation, Madison, WI) was added to each well using FRD and after 30min incubation at room temperature, luminescence signal was measured on ViewLux plate reader (PerkinElmer, Shelton, CT).
For orientation: Quantitative high-throughput screening tests each substance at several concentrations.
`Nc1ccc([N+](=O)[O-])cc1[N+](=O)[O-]`: the “activation” value is 0.942%.

As to `Cc1c(F)c(F)c(COC(=O)C2C(/C=C(\Cl)C(F)(F)F)C2(C)C)c(F)c1F` (stereo not given), the “activation” value is -0.448%.

As for `N#C/C(N)=C(/N)C#N`, the “activation” value is 0.366%.

Consider `O=C(NCc1cccnc1)Nc1ccc([N+](=O)[O-])cc1`, for which the “activation” value was 4.56%.

Turning to `OCCCBr`, the “activation” value is -3.2%.

On to `COc1ccc(-c2ccccc2)cc1NNC(=O)OC(C)C`, for which the “activation” value is 2.99%.

With `CC(=O)CCC(C)=O`, the “activation” value was -1.07%.

Take `CCOP(=O)(OCC)SCCSCC`: the Potency result was “inactive”.

For `II`, the “activation” value is -0.947%.

Regarding `C=CCC1([C@H](C)CCC)C(=O)NC(=O)NC1=O`, the “activation” value was 0.173%.

Take `COc1cc(CC(C)N)cc2c1OCO2` (stereo not given): the “activation” value was -0.541%.

As for `O=C(OC1CCCCC1)c1ccccc1C(=O)OC1CCCCC1`, the “activation” value is 0.832%.

With `CC(C)(OO)c1ccccc1`, the “activation” value is -0.39%.

For the molecule `O=NN1CCNCC1`, the “activation” value was -1.21%.

For the molecule `COC(=O)C(Cl)C(=O)OC`, the “activation” value was 0.547% [at 42.5 µM].

With `NC(=O)CI`, the “activation” value is -1.48%.

For `O=C(CCl)c1ccc(Cl)cc1Cl`, the Potency result is “inactive”.

In the case of `Nc1nc(=S)[nH][nH]1`, the “activation” value is 2.61%.

For the molecule `Clc1cccc(SC2CCNCC2)n1`, the “activation” value is 0.146% [at 42.5 µM].

In the case of `N#CCC#N`, the “activation” value is -0.416%.

Regarding `CC(c1ccc(O)cc1)(c1ccc(O)cc1)c1ccc(O)cc1`, the “activation” value was -7.89%.

With `O=C(O)COc1ccc(Cl)cc1`, the “activation” value is 0.532%.

`Cl/C=C\Cl`: the “activation” value was -1.77%.

On to `C=CC(=O)OCC(C)O` (stereo not given), for which the “activation” value was -1.21%.

Regarding `Brc1ccc(Oc2ccccc2)cc1`, the Potency result was “inactive”.

On to `CC1(C)CCC(Cc2ccc(Cl)cc2)C1(O)Cn1cncn1` (stereo not given), for which the “activation” value is -0.0107%.

As for `CNC(C)Cc1ccccc1OC` (stereo not given), the “activation” value is -0.334% [at 42.5 µM].

As for `CN1C[C@H](CNC(=O)OCc2ccccc2)C[C@@H]2c3cccc4c3c(cn4C)C[C@H]21`, the “activation” value is -0.225% [at 42.5 µM].

As for `CCC(Cl)CCl` (stereo not given), the “activation” value was 0.121%.

Regarding `OC(c1ccc(Cl)cc1)(c1ccc(Cl)cc1)c1cccnc1`, the “activation” value is -1.99%.

Turning to `CN(C)c1ccc(N(C)C)cc1`, the “activation” value is 6.64%.

As for `O=[N+]([O-])c1ccccc1CCl`, the “activation” value was 0.0914%.

With `O=S1(=O)OC(c2cc(Br)c(O)c(Br)c2)(c2cc(Br)c(O)c(Br)c2)c2ccccc21`, the “activation” value is -13%.

For `Cc1ccccc1C(=O)Nc1cccc(OC(C)C)c1`, the “activation” value was 3.23%.

On to `O=C1NCN(c2ccccc2)C12CCN(CCCOc1ccc(F)cc1)CC2`, for which the “activation” value was 0.203% [at 42.5 µM].

`CNP(=O)(OC)Oc1ccc(C(C)(C)C)cc1Cl` (stereo not given): the “activation” value is 6.97%.

`CCOP(=S)(OCC)Oc1nc(Cl)c(Cl)cc1Cl`: the Potency entry is “inactive”.

On to `Cc1ccc(N)cc1C`, for which the “activation” value was 5.72%.

Take `O=[Se]=O`: the “activation” value was -14.7% [at 42.5 µM].

`COC(=O)C(Br)CBr` (stereo not given): the “activation” value is -0.934%.
